# From PubChem BioAssay AID1347147 (National Center for Advancing Translational Sciences (NCATS), 2019)
# Records with an inconclusive call do not appear. Entries that show only a call come without a potency. The source made the active and inactive calls. The call rests on the fitted dose curve; in most records, active means well fitted inhibition curve with a large enough effect; inconclusive means small, poorly fitted or top-dose-only effect; inactive means no such curve, though single readings can be large or run the other way.
# Target: N-terminal Xaa-Pro-Lys N-methyltransferase 1 (Homo sapiens) (UniProt Q9BV86)
# Assay: qHTS Assay for Inhibitors of N-terminal methyltransferase 1 (NTMT1): MTaseGlo Confirmatory Screen, Round 2
# Conditions: NTMT1 enzyme, MTase-Glo SAH luminescence; series mostly up to 57.4 µM
# Summary of the method: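 NTMT1 (125 nM) with 100 µM SAM was preincubated ~15 min with compound, then 1 µM SPKRIA peptide was added for 30 min at RT. SAH was detected by MTase-Glo luminescence, normalized to no-enzyme and DMSO controls, and fitted to a 4-parameter Hill equation.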
# Potency means the concentration at half of the fitted maximal effect.
# N-terminal Xaa-Pro-Lys N-methyltransferase 1 (Homo sapiens), sequence (Q9BV86 whole entry, looked up): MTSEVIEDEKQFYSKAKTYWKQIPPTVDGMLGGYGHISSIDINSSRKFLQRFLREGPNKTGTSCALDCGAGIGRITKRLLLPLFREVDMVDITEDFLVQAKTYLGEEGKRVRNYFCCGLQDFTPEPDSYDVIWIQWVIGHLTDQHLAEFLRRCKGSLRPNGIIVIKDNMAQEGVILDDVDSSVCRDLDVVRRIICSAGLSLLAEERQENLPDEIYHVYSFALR
row,SMILES,Potency
1,CN1Cc2c(N)cccc2C(c2ccccc2)C1 (centres undefined),inactive
2,Clc1ccc(N2CCN(Cc3c[nH]c4ncccc34)CC2)cc1,inactive
3,COc1cc(/C=C(\C#N)C(=O)c2ccc(O)c(O)c2)cc(I)c1O,inactive
4,CCC(CC)n1ccc2c(C(=O)NCc3c(C)cc(C)[nH]c3=O)cc(C#N)cc21,inactive
5,N.N.O=C(O)C1(C(=O)O)CCC1.[Pt],inactive
6,CN(C)CCCN1c2ccccc2Sc2ccc(Cl)cc21,inactive
7,Cc1nnc(SCC2=C(C(=O)O)N3C(=O)[C@@H](NC(=O)Cn4cnnn4)[C@H]3SC2)s1,inactive
8,Nc1[nH]c(=O)nc2c1ncn2C1OC(CO)C(O)C1O (centres undefined),inactive
9,CCN1C(=O)C=CC1=O,inactive
10,O=c1c(O)c(-c2ccc(O)c(O)c2)oc2cc(O)cc(O)c12,inactive
11,N#C/C(=C\c1ccc(O)c(O)c1)C(=O)c1ccc(O)c(O)c1,inactive
12,Nc1ccnc2c1ncn2[C@@H]1O[C@H](CO)[C@@H](O)[C@H]1O,10 µM (active)
13,Oc1ccc(C2CNCc3sccc32)cc1O (centres undefined),inactive
14,Nc1nc(Cl)nc2c1ncn2[C@@H]1O[C@H](CO)[C@@H](O)[C@H]1O,inactive
15,CC(=O)c1ccc2c(c1)N(CCCN(C)C)c1ccccc1S2,inactive
16,CCCCNc1ccc(C(=O)OCCN(C)C)cc1,inactive
17,CC(=O)/C=C1\C(=O)N(C)c2ccccc21,inactive
18,CN(C)CCCc1cc(C(=O)Nc2ccc(-c3ccncc3)cc2)ccc1O,inactive
19,CCN(CC)C(C)CN1c2ccccc2Sc2ccccc21 (centres undefined),inactive
20,Oc1ccc(O)cc1,inactive
21,CNC(=O)c1cnn(-c2nc(N)c3ncn([C@@H]4O[C@H](CO)[C@@H](O)[C@H]4O)c3n2)c1,inactive
22,Clc1nccc2c1ccc1ccccc12,inactive
23,N[C@@H](Cc1c[nH]c2ccc(O)cc12)C(=O)O,inactive
24,CC(C)=CCNc1ncnc2c1ncn2[C@@H]1O[C@H](CO)[C@@H](O)[C@H]1O,inactive
